C diff growth: inhibitors of Clostridium difficile growth; Clostridium difficile clinical isolate growth, OD600, 24 h; hits give low values; growth activity, negative = inhibition, % at 16 µg/mL (by protocol); AID 1259249; 86,000 tested, 0.25% active;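 active means mean growth activity at or below -80% and every replicate also at or below -80%; inconclusive means mean at or below -80% but some replicate above -80%; inactive means mean growth activity above -80%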
Pf Dd2 growth: blocks growth of Plasmodium falciparum Dd2 parasites. P. falciparum Dd2 growth, SYBR Green, 72 h; hits give low values. 94,000 tested, 2.3% active. activity change, % at 10 µM. AID 1159554; in the data active means activity change below about -80%; inconclusive means no clear call, values can overlap the other calls
T cruzi growth-1: inhibitors of T. cruzi proliferation. inhibition, % at 8.34 µM. AID 624255. T. cruzi beta-gal in NIH3T3, GalScreen luminescence, 90 h. 77,000 tested, 5.9% active;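 active means mean inhibition above about 93%, with at least 55% of replicates each passing it, limit read from the data, passing the limit was not always enough; inconclusive means only one of those two conditions holds; inactive means neither condition holds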
T cruzi growth-2: blocks T. cruzi growth in NIH3T3 host cells; shares compounds with T cruzi growth-1; T. cruzi beta-gal in NIH3T3, GalScreen luminescence, 90 h; inhibition, % at 8.35 µM; 5,600 tested, 72% active;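 active means mean replicate inhibition above about 95% and at least 55% of replicates individually reaching it, limit read from the data; inconclusive means only one of the two criteria is met; inactive means neither criterion is met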
T cruzi growth-3: blocks T. cruzi growth in NIH3T3 host cells | shares compounds with T cruzi growth-1 | T. cruzi beta-gal in NIH3T3, GalScreen luminescence, 90 h | inhibition, % at 2.09 µM | 5,600 tested, 21% active | AID 651740;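 active means mean inhibition above about 95%, with at least 55% of replicates also reaching it, limit read from the data; inconclusive means meets just one of the two conditions; inactive means meets neither condition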
3T3 cytotox: cytotoxicity in mouse NIH/3T3 fibroblasts; shares compounds with T cruzi growth-1; NIH/3T3 viability, CellTiter-Glo ATP luminescence, 90 h; cytotoxicity (signal decrease), % at 8.35 µM; 5,600 tested, 14% active;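 active means mean signal decrease across replicates above about 35% based on untreated-well scatter, with enough replicates individually passing, limit read from the data; inconclusive means no rule stated though some were filed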
NIH3T3 tox 2: NIH/3T3 (mouse) viability loss. shares compounds with T cruzi growth-1. NIH/3T3 viability, CellTiter-Glo ATP luminescence, 90 h. inhibition, % at 24.9 µM. 5,600 tested, 56% active. AID 651744;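 active means mean loss of cell viability signal at or above a set limit, and enough replicates individually reaching it; inconclusive means meets only the mean limit or only the replicate share; inactive means meets neither condition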
Each line names hits and unclear results; the compound was inactive in the other large screens (follow-up assays come after a bar, where shown); ! = not confirmed by another sample. Shown are actives, neighbours in structure and some others; about 6.7% of the full set was active somewhere.

COc1cccc(C(=O)Nc2ccc3c(c2)OC[C@@H](C)NC[C@@H](C)[C@H](OC)CN(C)C3=O)c1	none (no result: C diff growth)
O=C(C[C@H]1CC[C@@H]2[C@H](COC[C@H](O)CN2Cc2cccc(C(F)(F)F)c2)O1)NCc1ccccc1	none
C[C@H]1CN([C@@H](C)CO)C(=O)CCCn2cc(nn2)CO[C@@H]1CN(C)Cc1cccc(O)c1	none (no result: C diff growth)
C[C@H](CO)N1C[C@H](C)[C@H](CN(C)C(=O)C2CCCCC2)Oc2cc(Br)ccc2S1(=O)=O	none
C[C@@H]1CN([C@@H](C)CO)C(=O)c2cccc(N(C)C)c2O[C@@H]1CN(C)Cc1ccc(C(F)(F)F)cc1	T cruzi growth-1 104 | T cruzi growth-2 inactive | T cruzi growth-3 inactive | 3T3 cytotox inactive | NIH3T3 tox 2 inconclusive
CO[C@H]1CN(C)C(=O)c2cc(NS(C)(=O)=O)ccc2OC[C@H](C)N(Cc2nccs2)C[C@H]1C	none (no result: C diff growth)
C[C@H]1CN([C@@H](C)CO)C(=O)c2cc(C#Cc3cccc(F)c3)cnc2O[C@@H]1CN(C)C(=O)c1ccccc1F	Pf Dd2 growth inconclusive, T cruzi growth-1 109.9 | T cruzi growth-2 100.5 | T cruzi growth-3 inactive | 3T3 cytotox inactive | NIH3T3 tox 2 inactive
C[C@H](CO)N1C[C@H](C)[C@H](CN(C)C(=O)Nc2ccc(F)cc2)Oc2cc(-c3cccc(C(=O)N(C)C)c3)ccc2S1(=O)=O	none
COc1ccc(-c2ccc3c(c2)[C@@H]2[C@@H](CCN2S(=O)(=O)c2ccccc2C)[C@H](CO)N3)cc1	none
C[C@@H]1CN([C@H](C)CO)C(=O)Cc2cc(NC(=O)Nc3ccccc3)ccc2O[C@H]1CN(C)Cc1ccncc1	T cruzi growth-1 98.3 | T cruzi growth-2 inactive | T cruzi growth-3 inactive | 3T3 cytotox inactive | NIH3T3 tox 2 inactive
C[C@H]1CN([C@@H](C)CO)C(=O)Cc2cc(NC(=O)Nc3cccc4ccccc34)ccc2O[C@H]1CN(C)Cc1ccc2c(c1)OCO2	none
Cc1noc(C)c1NC(=O)N(C)C[C@@H]1Oc2ccc(NC(=O)c3ccncc3)cc2CC(=O)N([C@@H](C)CO)C[C@H]1C	none
C/C=C/c1ccc([C@@H]2[C@@H](CN(CC)C(=O)CC)N(C(=O)C3CCC3)[C@H]2CO)cc1	none
O=C(c1cccc(F)c1)N1CC[C@@H]2[C@H](CO)Nc3ccc(C#Cc4cccc(F)c4)cc3[C@@H]21	none
COc1cccc(-c2ccc3c(c2)O[C@H](CN(C)Cc2cccnc2)[C@H](C)CN([C@H](C)CO)S3(=O)=O)c1	T cruzi growth-1 112 | T cruzi growth-2 97 | T cruzi growth-3 inactive | 3T3 cytotox 54 | NIH3T3 tox 2 64
O=C(Nc1ccc(F)cc1)N1CCCCN2[C@@H](CO)[C@H](c3ccc(C#Cc4ccccn4)cc3)[C@@H]2C1	T cruzi growth-1 123 | T cruzi growth-2 107 | T cruzi growth-3 inactive | 3T3 cytotox inactive | NIH3T3 tox 2 inactive
CC(C)CC#Cc1ccc2c(c1)O[C@@H](CN(C)Cc1ccccn1)[C@@H](C)CN([C@@H](C)CO)S2(=O)=O	T cruzi growth-1 116 (no result: C diff growth) | T cruzi growth-2 105 | T cruzi growth-3 inactive | 3T3 cytotox inactive | NIH3T3 tox 2 102
Cc1noc(C)c1NC(=O)Nc1cccc2c1O[C@H](CN(C)S(=O)(=O)c1ccc(Cl)cc1)[C@H](C)CN([C@H](C)CO)C2=O	none
CN1c2ccc(-c3ccc(F)cc3)cc2[C@H]2[C@H](CCN2C(=O)C2CCOCC2)[C@@H]1CO	T cruzi growth-1 102 | T cruzi growth-2 104 | T cruzi growth-3 inactive | 3T3 cytotox inactive | NIH3T3 tox 2 inactive
COc1cccc(NC(=O)N(C)C[C@H]2Oc3cc(C#Cc4ccncc4)ccc3S(=O)(=O)N([C@@H](C)CO)C[C@H]2C)c1	none
CCCC(=O)N1CCC2(CC1)CN(C(=O)Nc1ccc(F)cc1)[C@H](CO)c1c2c2ccc(OC)cc2n1C	none (no result: T cruzi growth-1)
COc1ccc(CN(C)C[C@H]2Oc3ccc(NC(=O)Nc4cccc5ccccc45)cc3C(=O)N([C@@H](C)CO)C[C@H]2C)cc1	none
C[C@@H]1CN([C@@H](C)CO)C(=O)c2cc(C3=CCCCC3)cnc2O[C@@H]1CN(C)Cc1cccc(F)c1	T cruzi growth-1 112 | T cruzi growth-2 98 | T cruzi growth-3 inactive | 3T3 cytotox inactive | NIH3T3 tox 2 44
O=C(Nc1ccccc1)Nc1ccc2c(c1)[C@@H]1C[C@@H](CC(=O)N3CCCCC3)O[C@@H](CO)[C@@H]1O2	none (no result: T cruzi growth-1)
CN(C)CC(=O)N1[C@H](C(=O)NC2CCC2)[C@@H](CO)[C@@H]2Cn3c(ccc(-c4ccccc4)c3=O)[C@@H]21	T cruzi growth-1 active (no result: Pf Dd2 growth) | T cruzi growth-2 inactive | T cruzi growth-3 inactive | 3T3 cytotox inactive | NIH3T3 tox 2 inactive
Cc1ccc(S(=O)(=O)Nc2ccc3c(c2)C(=O)N([C@H](C)CO)C[C@@H](C)[C@@H](CN(C)S(=O)(=O)c2ccc(Cl)cc2)OCCCC[C@H](C)O3)cc1	Pf Dd2 growth -86, T cruzi growth-1 117 | T cruzi growth-2 97 | T cruzi growth-3 107 | 3T3 cytotox inactive | NIH3T3 tox 2 inactive
COc1ccc2c3c([nH]c2c1)[C@@H](CO)N(C(=O)C1CC1)CC31CCN(C)CC1	none (no result: T cruzi growth-1)
CN1c2ccc(-c3cccc(F)c3)cc2[C@@H]2[C@@H](CCN2C(=O)C2CCOCC2)[C@H]1CO	none
CC(C)OC(=O)N(C)C[C@H]1OCc2ccccc2-c2c(n(C)c3ccccc23)C(=O)N([C@H](C)CO)C[C@@H]1C	none (no result: C diff growth)
C[C@H]1CN([C@@H](C)CO)S(=O)(=O)c2ccc(C#Cc3ccccc3)cc2O[C@H]1CN(C)C(=O)c1ccccn1	none
CC(=O)N1[C@H](CO)[C@H](c2ccc(-c3cccnc3)cc2)[C@@H]1CNC(=O)C1CC1	none (no result: T cruzi growth-1)
CNC[C@@H]1OCCCC[C@H](C)Oc2ccc(NC(=O)Cc3ccccc3)cc2C(=O)N([C@@H](C)CO)C[C@@H]1C	T cruzi growth-1 99 | T cruzi growth-2 inactive | T cruzi growth-3 inactive | 3T3 cytotox inactive | NIH3T3 tox 2 inactive
CCCC#Cc1ccc([C@H]2[C@H](CO)N3CCCCN(Cc4cccnc4)C[C@@H]23)cc1	T cruzi growth-1 115.1 | T cruzi growth-2 108.5 | T cruzi growth-3 inactive | 3T3 cytotox inactive | NIH3T3 tox 2 90.2
COc1ccc(S(=O)(=O)N(C)C[C@@H]2Oc3cc(-c4ccccc4OC)ccc3S(=O)(=O)N([C@@H](C)CO)C[C@@H]2C)cc1	T cruzi growth-1 126 | T cruzi growth-2 114 | T cruzi growth-3 100 | 3T3 cytotox 45 | NIH3T3 tox 2 inactive
COc1ccc2c3c(n(C)c2c1)[C@@H](CO)N(C(=O)CN1CCOCC1)CC31CCN(C(=O)CC2CC2)CC1	none (no result: T cruzi growth-1)

Screening data from PubChem.
